Screening data deposited in PubChem BioAssay by National Center for Advancing Translational Sciences (NCATS).
This is a sample that favours compounds with a hit; in the whole collection about 12% have one here.
Sm TGR block: S. mansoni TGR enzyme inhibition; Q962Y6; purified TGR, DTNB reduction, TNB absorbance 405 nm; Potency, µM (titrated, usually from 114 µM), for inactives: top-dose activity change, negative = inhibition, usual class: inhibitors; actives 3% (n = 360,000); further: on the % scale 0 is the no-effect control and ±100 the full control effect; nearly all actives have a fitted effect of over 60% in size
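TGR 20 nM + NADPH 100 uM (dispensed conc.), cpd preinc 15 min RT; start with NADPH (500 uM addition) then DTNB (15 mM addition). Kinetic TNB absorbance, 405 nm filter. Four-parameter Hill fit across titration.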
AmpC no deterg: AmpC beta-lactamase inhibition without detergent | P00811 | AmpC nitrocefin hydrolysis, absorbance 480 nm, 0.0001% Triton | Potency, µM (doses to about 57.1 µM), inactives show at the top dose activity change, negative = inhibition, usual class: inhibitors | actives 0.52% (n = 330,000) | AID 485341;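 further: plate controls were no compound for no effect and no enzyme for full effect; nearly all actives have a fitted effect of over 20% in size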
Target sequence (P00811 whole entry, looked up): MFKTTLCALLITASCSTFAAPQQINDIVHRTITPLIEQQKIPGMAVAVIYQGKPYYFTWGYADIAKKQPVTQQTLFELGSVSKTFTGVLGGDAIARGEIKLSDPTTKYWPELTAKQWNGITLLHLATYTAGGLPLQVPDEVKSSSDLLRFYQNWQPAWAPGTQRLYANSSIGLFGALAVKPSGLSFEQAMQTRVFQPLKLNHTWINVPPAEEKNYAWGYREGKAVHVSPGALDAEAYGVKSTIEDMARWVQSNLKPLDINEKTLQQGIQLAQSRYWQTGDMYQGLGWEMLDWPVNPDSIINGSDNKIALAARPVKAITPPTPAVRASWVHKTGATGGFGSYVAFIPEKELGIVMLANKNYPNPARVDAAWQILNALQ
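20 mM phosphate pH 7.0 + 0.01% (detergent screen) or 0.0001% Triton X-100; 5.3 nM AmpC reagent; cpd preinc 15 min RT; nitrocefin (800 uM stock) to start; A480 q20 s × 4 min; Activity was normalised to no-enzyme and no-compound control wells.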
Pf growth 48h: P. falciparum growth inhibition at 48 hours (one generation). P. falciparum luciferase growth in erythrocytes, 48 h. Potency, µM (doses to about 28.7 µM), for inactives: at the top dose activity change, negative = inhibition, usual class: inhibitors. actives 5.9% (n = 310,000); further: on the % scale 0 is the no-effect control and ±100 the full control effect
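Luciferase-expressing P. falciparum in infected erythrocytes (2% hematocrit, 0.1% parasitemia final) in RPMI 1640/0.5% Albumax were exposed to compound for 48 hours at 37 C, 5% CO2; growth read as luminescence.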
Pf growth 96h: P. falciparum growth inhibition at 96 hours; Potency, µM (highest dose often 28.7 µM), for the others: at the highest dose activity change, negative = inhibition, most hits filed as inhibitors; P. falciparum luciferase reporter growth, 96 h; actives 6.9% (n = 320,000); further: on the % scale 0 is the no-effect control and ±100 the full control effect
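Parasite growth measured via integrated firefly luciferase reporter in P. falciparum. Infected erythrocytes at 2% hematocrit, 0.05% parasitemia final were treated 96 hours at 37 C under 5% CO2, and luminescence was read.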
SARS PLP yeast: inhibitors of SARS-CoV papain-like protease in yeast. S. cerevisiae expressing SARS-CoV PLpro, growth rescue. Potency, µM (doses to about 32.9 µM), without a hit: at the highest dose activity, positive = growth rescue, most hits filed as activators. actives 0.19% (n = 330,000). AID 485353; calls by dose curve; further: 0% is about no effect; nearly all actives have a fitted effect of over 55% in size
AmpC inh detg: AmpC beta-lactamase inhibition with detergent present; P00811; AmpC hydrolysis of nitrocefin, absorbance 480 nm, 0.01% Triton; Potency, µM (doses to about 114 µM), for inactives: at the top dose activity change, negative = inhibition, usual class: inhibitors; actives 0.041% (n = 370,000); AID 485294;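 further: 0% = no-compound wells and -100% = no-enzyme wells; nearly all actives have a fitted effect of over 25% in size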
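20 mM phosphate pH 7.0 + 0.01% (detergent screen) or 0.0001% Triton X-100; 5.3 nM AmpC reagent; cpd preinc 15 min RT; nitrocefin (800 uM stock) to start; A480 q20 s × 4 min; Activity was normalised to no-enzyme and no-compound control wells.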
Active calls of the source: *; ? = inconclusive; · = no result shown; [ ] = another dose, or the depositor's remark. Unless noted, the call rests on the fitted dose curve; in most records, active means well fitted curve in the direction sought with a large enough effect; inconclusive means small, poorly fitted or top-dose-only effect, or another doubt; inactive means no such curve, though single readings can be large; an effect the other way counts as inactive or inconclusive. Potency means the concentration at half of the fitted maximal effect.

SMILES	Sm TGR block	AmpC no deterg	Pf growth 48h	Pf growth 96h	SARS PLP yeast	AmpC inh detg
Cc1nc2ccccn2c1/C(O)=C1\C(=O)C(=O)N(CCN(C)C)C1c1cccnc1 (stereo unspecified)	?	-8.5%	3.2%	-4.0%	2.3%	?
CCN1C(=O)C(=C/C=C/c2ccco2)C(=O)N(CC)C1=S	8.91µM*	-47.0%	4.7%	432.2%	?	-12.4%
O=C(NC(=S)Nc1ccccc1N1CCOCC1)c1cccs1	-22.3%	-19.8%	9.0%	-24.0%	28.9%	-5.0%
COc1cc(/C=C2/N=C(c3ccccc3F)OC2=O)cc(Cl)c1OS(C)(=O)=O	8.7%	-19.1%	-4.0%	105.0%	1.7%	-1.6%
O=C(Nc1ccc(F)cc1)c1cccnc1NCCc1ccccc1	-10.2%	-25.2%	?	3.7µM*	-44.3%	-11.2%
Cc1nc(N2CCN(C)CC2)c2sc(=S)n(C)c2n1	0.5%	-4.2%	·	9.28µM*	-12.1%	-2.1%
O=C(O)CCn1cc(C=C2C(=O)NC(=S)NC2=O)c(-c2cc3ccccc3oc2=O)n1	10µM*	-18.7%	20.4%	50.7%	-0.4%	3.8%
CCc1ccc(CNC(=O)c2ccc(-n3c(C)cc4c3CCC(C)C4)cc2)cc1 (stereo unspecified)	-19.8%	·	·	·	·	1.1%
CCNC(=S)NCc1ccc(OC)c(OC)c1	6.6%	-16.4%	2.7%	5.22µM*	-0.4%	-6.4%
COc1ccc(-c2ccc([C@H]3[C@H]4C=CC[C@@H](C)[C@@H]4C(=O)N3Cc3ccccc3)c(F)c2)cc1OC	-18.6%	168.3%	?	?	-1.8%	-5.2%
COc1ccc(-n2cc(-c3ccccc3)c3c(NN4CCOCC4)ncnc32)cc1	-12.0%	220.8%	-24.0%	13.3%	11.0%	0.2%
Cc1ccc(C)c(N(C(=O)Cn2nnc3ccccc32)C(C(=O)NCc2ccco2)c2ccncc2)c1 (stereo unspecified)	-30.6%	2.4%	?	?	1.7%	7.1%
CCCCCCOC1(c2ccccc2)OC(=O)c2ccccc21 (stereo unspecified)	-24.7%	-20.3%	10.4µM*	8.28µM*	-18.9%	-2.1%
COc1ccc(C(c2nnnn2CS(=O)(=O)c2ccc(C)cc2)N2CCN(c3ncccn3)CC2)cc1 (stereo unspecified)	0.0%	18.2%	9.28µM*	?	-22.6%	-9.8%
Cc1cc(C(=O)CSc2nnc(-c3cccc(F)c3)n2N)c(C)n1Cc1ccc2c(c1)OCO2	-4.9%	-13.4%	11.7µM*	16.5µM*	-4.9%	-5.1%
O=C(COC(=O)c1ccc(-c2ccc([N+](=O)[O-])cc2)o1)NC(=O)NC1CCCCC1	39.8µM*	-21.7%	17.0%	-22.1%	-27.8%	1.4%
O=C(C#Cc1ccccc1)Nc1ccccc1F	-6.8%	-21.7%	-12.7%	9.28µM*	-11.1%	-11.8%
C=CCOC(=O)C1=C[C@@H](c2ccc3c(c2)OCO3)C[C@@H](OCc2ccc(CO)cc2)O1	39.8µM*	-19.2%	?	?	-3.0%	9.0%
CN(C)c1nc(-c2cccnc2)nc(-c2ccccc2)c1C#N	-2.0%	-7.1%	?	?	0.3%	-0.6%
C/C(=N\NC(=O)c1cc(-c2ccccn2)nc2ccccc12)c1cccc([N+](=O)[O-])c1	13.5%	-8.2%	?	10.4µM*	1.4%	-3.8%
CCOC(=O)c1c(-n2c(C)cc(C=C3C(=O)NC(=S)NC3=O)c2C)sc2c1CCCC2	11.2µM*	-31.7%	11.7µM*	11.7µM*	-15.2%	-7.2%
c1csc(C2Nc3ccccc3-c3nc4ccccc4n32)c1 (stereo unspecified)	-4.8%	-40.8%	?	?	-18.2%	-9.7%
O=C(CN1CCOC1=O)N1CCCC(N2CCN(c3cccc(C(F)(F)F)c3)CC2)C1 (stereo unspecified)	39.8µM*	43.2%	3.2%	-23.2%	5.3%	-9.9%
CCc1ccc(NC(=O)Cn2ccn(-c3ccc(OC)cc3)c(=O)c2=O)cc1	-2.1%	·	·	·	·	-5.0%
O=C1C2CCCN2c2ccc(S(=O)(=O)N3CCOCC3)cc2N1Cc1cccc(C(F)(F)F)c1 (stereo unspecified)	-5.6%	-3.1%	1.04µM*	0.522µM*	5.9%	-10.0%
SMILES	Sm TGR block	AmpC no deterg	Pf growth 48h	Pf growth 96h	SARS PLP yeast	AmpC inh detg
c1ccc(-c2c(-c3ccccc3)n(Cc3ccco3)c3ncnc(NCCCn4ccnc4)c23)cc1	-22.8%	178.8%	·	2.08µM*	-38.9%	-7.3%
COc1ccc(CNc2cc(NCCCO)c([N+](=O)[O-])c3nonc23)cc1	22.4µM*	-17.4%	-21.0%	?	-0.3%	-1.9%
O=C(Cn1c(=S)[nH]c2ccccc2c1=O)N1CCN(c2ccc(F)cc2)CC1	-3.9%	-23.6%	-10.1%	-19.7%	0.0%	1.5%
CCCCN(CCCC)CCNC(=O)c1cn(C)c2ccc(S(=O)(=O)N3CCOCC3)cc2c1=O	8.0%	·	·	·	·	4.0%
Cc1ccnc(NC(=O)c2cccc(S(=O)(=O)N3CCCc4ccccc43)c2)c1	4.8%	-43.5%	1.85µM*	1.85µM*	-3.8%	?
Brc1cccc(C2Nc3cccc4cccc(c34)N2)c1	11.2µM*	-28.3%	?	?	-2.4%	1.1%
COC(=O)c1ccc(C(=O)OC)c(NC(=S)N2CCC(C)CC2)c1	-10.3%	-47.3%	-25.0%	7.38µM*	3.8%	?
CC1(C)CC(CCN(Cc2ccccc2)C(=O)c2ccco2)(c2ccccc2)CCO1 (stereo unspecified)	-16.4%	105.1%	?	1.85µM*	-42.2%	-0.7%
CCc1ccc(NC(=O)Cn2c(=O)n(-c3cc(OC)c(OC)c(OC)c3)c(=O)c3ccccc32)cc1	2.0%	·	·	·	·	13.1%
CCOC(=O)C1CCN(C2=NC(=O)/C(=C/c3ccc(Cl)cc3)S2)CC1	-14.0%	112.8%	0.9%[0.00184 µM]	-7.2%	-3.4%	-9.2%
COCC1CCCC1OS(N)(=O)=O (stereo unspecified)	6.7%	114.2%	32.1%	8.1%	7.5%	?
O=C(NCC(c1cccs1)N1CCOCC1)c1cn(-c2ccccc2)nc1-c1ccc(Cl)cc1 (stereo unspecified)	8.2%	-17.7%	?	?	3.5%	-15.0%
C[C@@]12CCC=C[C@H]1[C@H](c1ccccc1Br)N(Cc1ccccc1)C2=O	·	30.1%	·	·	-58.3%	·
